A number with no mark means an inactive call. How the calls were made is not given here.
B1: d1r8_design_ppi_953_dldesign_0_cycle1_af2pred (protein)
chain: SAAAELALKSLQAALAAAKAAAKAYGPAAAEAHLKNALLLADSYAAATDAAAGAALKAKVEAEAAAAMAAV
B2: d1r8_design_ppi_870_dldesign_0_cycle1_af2pred (protein)
chain: EAEANQQAMNLLMRAAALQPRDREKAREAVEEGRKVAKDEETKKLLEEAVKALDGDVDEAIAVLLETAKKISERAREAAA
B3: d1r8_design_ppi_811_dldesign_0_cycle0_af2pred (protein)
chain: AQEAADQAAFEAAKAGLEKATEAAVGMLEALGEEEAAKEVREFAEKAKKEAEKLTPKEGAELYGKAANEILRRTSQVAAQAVA
B4: d1r8_design_ppi_742_dldesign_0_cycle1_af2pred (protein)
chain: AAAAAAKAAAAAAAQAALRSLRDLAARAKAAEAAGDPEAAAKYRAAAEQWADIAIASAKQAGTEATVAAEAAALLAA
B5: d1r8_design_ppi_791_dldesign_0_cycle0_af2pred (protein)
chain: SENEKKLEEVKKKLEEAKKAAEEDPKAGAALAIETIELAKKAAEEAKKNGDEKTAEEANKLAHEAMKLAAKALAKAAA
B6: d1r8_design_ppi_723_dldesign_0_cycle1_af2pred (protein)
chain: EEAQKKIKELGEKAAELAKKNVEEGAEALKEAAKLAAKAQPASAEQILKHGEAVAERAKTLSPEEAATLVRNAGKVFAQL
B7: d1r11_design_ppi_51_dldesign_0_cycle1_af2pred (protein)
chain: AEVEKKAKEAKKKVEEAKKKMEEAEKAGDAEALRKAAAEANKKAIELASAALAEKDAETAKALAEAAQKLVEIALRANEAMAKLER
B8: d1r8_design_ppi_849_dldesign_0_cycle0_af2pred (protein)
chain: DDAAKAAELTALVLEEEAADPVRAGEVGAARARELGLSAAGILAVLDRVVAEAAPSGETVRALMRAAIEAAQA
B9: d1r11_design_ppi_223_dldesign_0_cycle1_af2pred (protein)
chain: AAEAQALAAQAKKLADEAAKEAASPKSGELLGKAIELAMQANTLDPALGGQLSKYIAATAAAAAAKAAAEAAA
B10: d1r8_design_ppi_889_dldesign_0_cycle1_af2pred (protein)
chain: AMAAAIAAVAASARAAAAIGRADPAAAPGAAAFLDVAAETLAALAKADPAHAAQANAAAAEARATAAELRAAAAA
B11: d1r8_design_ppi_843_dldesign_0_cycle0_af2pred (protein)
chain: AEEARRAEAAARLEAAVAAGQATLVEVNKAAAATGDAALAEAALALSRAIAEGRRLGREGRYEEGAALVEAATKAAKATLAA
B12: d1r8_design_ppi_886_dldesign_0_cycle1_af2pred (protein)
chain: AKAAELAAEGKALAEQLAKEGAADGEKGIELLKQGSALVRELEALGAEDPEYAEAAKAAQAALQAAVAAFAAASIAKAAAA
B13: d1r8_design_ppi_811_dldesign_0_cycle1_af2pred (protein)
chain: AEEEEAERAREEAKESLLAARDTAVGILTAAGLTDKAKEVEKYAEEALKEAEKLTPEEAAKLYGEAANRILTDTIAAASAAVA
B14: d1r11_design_ppi_189_dldesign_0_cycle1_af2pred (protein)
chain: AAAEKAKLGFQLLNQLQKAQQAVAAGAAAGATAAEFEALAAQAQKAKEEGKQTILADTVQAAADVVIAAARAAAAAAKARAA
B15: d1r8_design_ppi_647_dldesign_0_cycle0_af2pred (protein)
chain: KEELVKQAESLEKFAKLAAEGASPEAKPLFEKAAEKFRKAAEAAKENPEEGEKLMAEGRKLLAEGMRLEIQLR
B16: d1r8_design_ppi_716_dldesign_0_cycle1_af2pred (protein)
chain: AVEAALAEARAVLERAKEAAKRLKEVGTPEEQKLAEELVALGETALKQAEADGTLATARGALAAARLALQGLEGLLERALARRAAAA
B17: d1r8_design_ppi_923_dldesign_0_cycle0_af2pred (protein)
chain: AAEMAATAAYVSEVAARAQAEDPSLGPEVNRLFALLARAGAAYAADPAAGAAVAAEARAYAEELDKRLEAAL
B18: d1r8_design_ppi_838_dldesign_0_cycle1_af2pred (protein)
chain: NAGELLGKALELLEEASRLAKEDYEKAKEAAEKAIEYAEKAAAADPAHAPALVAVKSAARNIIEQAKKNEAARKAA
B19: d1r8_design_ppi_590_dldesign_0_cycle1_af2pred (protein)
chain: LEEVKKKLKELAELAKSAGKWNPETGKQVVKSLLRVAESEAKRLAGDPEAAEKVKKYGEELAKEAEKEIKEVAAA
B20: d1r11_design_ppi_238_dldesign_0_cycle0_af2pred (protein)
chain: AAAAAAAAAAAALAEAAARAAAATDVTTKVGAALTAQNPSVKPITDAAVEKMKQAAAVVADPAKAAAYQKEAGDLLTQALRQVAAARR
B21: d1r11_design_ppi_322_dldesign_0_cycle0_af2pred (protein)
chain: DTAEKAREVAKKAVEVAKEAAEKDPRAQAVYETAKIVAEGVEALVAAGQTELALRQAETQLKIAEKVLKEVLA
B22: d1r8_design_ppi_744_dldesign_0_cycle1_af2pred (protein)
chain: STAEKAVKLVEETAKKGIAEAKADPAKVPAAAKELAKKGKEAAKLIGSTGLAVGIGNLAKTAIAFPEQAPDYFASAAALAKEVAE
B23: d1r8_design_ppi_790_dldesign_0_cycle0_af2pred (protein)
chain: AAAAAQAATATAIRSRGTNRMLTRILALPASASEAELRAIVEEEAERARAEMLAAGVSPELAEAAVEHILRIGEQAIAAR
B24: d1r8_design_ppi_824_dldesign_0_cycle1_af2pred (protein)
chain: AEAERRRAEVLALFDEAVAAGSPELARAAAERAAELNPERAEDIRQQGEIAAALMPFSPRAARALMRTVAA
B25: d1r8_design_ppi_780_dldesign_0_cycle1_af2pred (protein)
chain: AAATLAALTAAFGRLVELGAEAIRANPALAPEVNKLLGTASKAAIAGIRDPSLAEAALKTIEAQLKKVEELLKKAK
B26: d1r11_design_ppi_301_dldesign_0_cycle0_af2pred (protein)
chain: SLLEEAKKLAEELKELLKKAKEALADPEKAKELIKKAEEANKKLVELAVEAAKAGDHESAALANRAALEGQRKIAEIKAQLAA
B27: d1r8_design_ppi_679_dldesign_0_cycle0_af2pred (protein)
chain: AEAQKLLEKAKKLAEEAKKIAKESGDEEAKRIAEGAKKMAELAKAALAAGDSAAAMQAYLAGVKTLYEAAKEEAKRKA
B28: d1r8_design_ppi_832_dldesign_0_cycle0_af2pred (protein)
chain: AAEAAALKAQIEAAIAQMREETRRAAERDVEEGGRVASAATQQITKLVSQLAKVDPAAGAEAMALLTEAMREVQAYLDAERAARA
B29: d1r11_design_ppi_310_dldesign_0_cycle1_af2pred (protein)
chain: EAAAAAALTAKAQALYAKYVAAAKAAQAALAGTEAHKEIAALLAQAEAAADDIGLALALASTAANLAAAKLAAALA
B30: d1r8_design_ppi_616_dldesign_0_cycle0_af2pred (protein)
chain: DAERQAALEEAKKEAERAKKAAEEAIKAAAKDPEAQKKLEEARENLEAALKWAEETNGDVTTWKGVTALARMVLQAAEGIKKKAEA
B31: d1r8_design_ppi_934_dldesign_0_cycle1_af2pred (protein)
chain: ASPLERAESLREFLHTVADAMAKNVGAEGQKVADAAKAAGDAAVAAARAAGTPEAYEAARDTLRALTADVIKAYMAALS
B32: d1r8_design_ppi_934_dldesign_0_cycle0_af2pred (protein)
chain: ASALARAESQLAFLNTVADAMATQTGEEGAKIAAEAKAAGDAALAAAKASGTPAAYEAATAQLNALTAQVQRETMARLA
B33: d1r11_design_ppi_170_dldesign_0_cycle0_af2pred (protein)
chain: ASPEELTLTARALAFAGGSPEWRPLLQEAIAAYATAEASDPATGAAARAKADAITAELVERYRAAEAAEAAAAA
B34: d1r8_design_ppi_906_dldesign_0_cycle1_af2pred (protein)
chain: AAEAAERADRGQGTLIAMEAEARLAAIAKAHPEVAALAAAAAERVRAAAPLPAAEVRAVAERELAEVEAALAAA
B35: d1r8_design_ppi_667_dldesign_0_cycle0_af2pred (protein)
chain: SAAAAAALAAARATAVAALTAGTGLAPEEAAALAAAMTDDQIFAIANLNAANPAAGQALAANLAAQVRRELA
B36: d1r8_design_ppi_616_dldesign_0_cycle1_af2pred (protein)
chain: DAAREAALKEAKEEFEKAEKEAEEAIKAAKDDPEAQKKLKELRESAKAALENAEKTKADVTTYKGVKALARMLLQTAEGVKKAAEA
B37: d1r8_design_ppi_735_dldesign_0_cycle1_af2pred (protein)
chain: SEAAEKALKAVEAAIEVVETGTPEEALAATKAAAEVAKKAAEAAGNLGAQIKATADAAVKATAADKAAGLAKLRTLATLLRAYAEA
B38: d1r8_design_ppi_661_dldesign_0_cycle1_af2pred (protein)
chain: DVVAEARELAARAEEAAERARADPAASQEVVDLFRQAAGYARNALLLAEGTPESQAQAARLLERARRLFEEAERRFRADVAAAA

Molecular target: CD276, Q5ZPR3
Sequence (Q5ZPR3 whole entry): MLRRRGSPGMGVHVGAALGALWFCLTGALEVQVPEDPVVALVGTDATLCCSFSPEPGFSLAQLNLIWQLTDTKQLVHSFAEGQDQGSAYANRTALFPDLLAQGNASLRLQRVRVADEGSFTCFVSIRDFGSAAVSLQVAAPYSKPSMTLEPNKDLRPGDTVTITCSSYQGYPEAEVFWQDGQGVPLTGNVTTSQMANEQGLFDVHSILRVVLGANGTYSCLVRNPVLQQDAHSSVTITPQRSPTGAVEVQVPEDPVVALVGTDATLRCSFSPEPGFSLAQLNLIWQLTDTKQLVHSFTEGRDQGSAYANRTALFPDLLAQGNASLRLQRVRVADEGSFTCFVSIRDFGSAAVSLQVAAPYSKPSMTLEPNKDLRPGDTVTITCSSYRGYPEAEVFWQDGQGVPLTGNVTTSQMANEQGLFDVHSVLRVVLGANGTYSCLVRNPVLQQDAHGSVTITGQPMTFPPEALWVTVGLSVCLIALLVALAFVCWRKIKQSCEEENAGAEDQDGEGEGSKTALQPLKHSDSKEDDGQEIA

Binder	binding in a display sort
B1	not found
B2	not found
B3	not found
B4	not found
B5	not found
B6	not found
B7	not found
B8	not found
B9	not found
B10	not found
B11	not found
B12	not found
B13	not found
B14	not found
B15	not found
B16	not found
B17	not found
B18	not found
B19	not found

Binder	binding in a display sort
B20	not found
B21	not found
B22	not found
B23	not found
B24	not found
B25	not found
B26	not found
B27	not found
B28	not found
B29	not found
B30	not found
B31	not found
B32	not found
B33	not found
B34	not found
B35	not found
B36	not found
B37	not found
B38	not found

From PMC13494018
